Measured values published in ChEMBL document CHEMBL4513216, “Probing the Open Global Health Chemical Diversity Library for Multistage-Active Starting Points for Next-Generation Antimalarials” (ACS Infect Dis, 2020).
Among all 69,000 compounds or so, about 8,600 (12%) showed an effect of 50% or more. The entries come from a sample that favours strong results as a whole.

Each molecule was assayed on Plasmodium berghei (assay: Screen against P. berghei liver stage (PbLuc), transformed with Luciferase, at 10uM). Conditions: tested at 10 uM.
Type: functional, HepG2
Molecule Cc1nc(CO[C@@H]2CN(Cc3ccco3)[C@@H]3COC[C@@H]32)cs1 has an INHIBITION of 18.2%.
Molecule COCCN1CCO[C@@H]2CN(C(=O)NCc3ccccc3)CC[C@@H]2C1 has an INHIBITION of 7.24%.
Work on Cc1ccoc1C1=NNC(=CN2CCOC(Cn3cccn3)C2)O1 (centres undefined) yielded an INHIBITION of -50.5%.
With CCc1cnc(N)nc1NCCc1ccc(OC)cc1OC the INHIBITION was 58.05%.
With CCN(CC)S(=O)(=O)c1ccc2c(c1)N(Cc1ccccn1)C(=O)CS2 the INHIBITION was 13.1%.
For O=C(CCc1nccs1)N1CCCC(n2cccn2)C1 (centres undefined), the INHIBITION was 38.5%.
Cc1cccc2c1N(C)C(=O)C21CC(=O)Nc2c1cnn2C(C)(C)C (centres undefined) showed an INHIBITION of -23.9%.
In the case of Cc1cccc(-n2cnc(Cl)c2CO)c1, the INHIBITION is reported as 28%.
In the case of CC(=O)NCc1ccc(C(=O)N2CCCC2c2c(C)nn(C)c2C)o1 (centres undefined), the INHIBITION is reported as -55.4%.
Molecule Cc1ccnc(C2CCN(S(=O)(=O)c3cn(C)cn3)CC2)n1 has an INHIBITION of -10.5%.
Cc1cc(S(=O)(=O)N(C)CC(N)=O)ccc1Br gave an INHIBITION of 34.6%.
Molecule CCc1ccccc1CNC(=O)NCc1cnn(C)c1 has an INHIBITION of 13.9%.
In the case of Cn1ccnc1C(=O)N1CCOC(Cc2ccc(Cl)cc2)C1 (centres undefined), the INHIBITION is reported as 47.2%.
For C=Cn1ncc(CN2C[C@@H]3CCCN3C[C@@H]2CCSC)c1C, the INHIBITION was 30.8%.
CN1CCN(c2nccc(-c3cncnc3C3CCCCC3)n2)CC1 was tested, and the INHIBITION was 23.4%.
Work on Cc1cnn(C2CN(CC(=O)NCCOc3ccccc3)C2)c1 yielded an INHIBITION of 3.15%.
COc1ccc(C2CCCN2C(=O)NCCCn2ccnc2)cc1 (centres undefined) was tested, and the INHIBITION was 54.45%.
Work on Cc1nc(C)n(C2CCCN(C(=O)c3cscn3)C2)n1 (centres undefined) yielded an INHIBITION of 60.2%.
Molecule Cc1ccc(N2CCc3ncc(CNc4ccccn4)n3CC2)nn1 has an INHIBITION of 18.4%.
Cc1ccc(CN2CC(C(=O)N3CCCC3)C3(CCOCC3)C2)s1 (centres undefined) gave an INHIBITION of -11.1%.
Molecule Cc1cc(C(=O)N2CCC3(C2)CN(c2cccnc2)C(=O)CN3C)[nH]n1 (centres undefined) has an INHIBITION of 22.4%.
CC(C)CN1CCN(C)C(CCO)C1 (centres undefined) was tested, and the INHIBITION was 34.4%.
CS(=O)(=O)N1CC2(CCN(CC3CCCCC3)C2)Cc2ccccc21 (centres undefined) gave an INHIBITION of 48.2%.
Molecule CCc1ccc(S(=O)(=O)N2Cc3c(CN(C)C)nn(C)c3C2)cc1 has an INHIBITION of 72%.
Work on CCOc1ccc(C(=O)N(Cc2cnn(C)c2)C(C)C)cc1OCC yielded an INHIBITION of 27.8%.
OCC1CCCCN1CCn1ccnc1-c1nc2ccccc2[nH]1 (centres undefined) gave an INHIBITION of 38.8%.
With CCc1nc(C)sc1CNC1CCN(Cc2ccccc2)C1 (centres undefined) the INHIBITION was 51.1%.
In the case of O=S(=O)(NCC(O)c1ccc(C(F)(F)F)cc1)C1CC1 (centres undefined), the INHIBITION is reported as 72.2%.
Work on COc1cccc(-c2cnc3n2CCC32CCN(S(C)(=O)=O)CC2)c1 yielded an INHIBITION of 39.3%.
